{"source": "PubChem BioAssay (NCATS)", "note": "Inconclusive results are not listed. Entries that show only a call come without a potency. Calls of active or inactive are those of the source. The call rests on the fitted dose curve; in most records, active means well fitted cell-killing curve with a large enough effect; inconclusive means small, poorly fitted or top-dose-only effect, or effect the other way; inactive means no such curve, though single readings can be large or run the other way. Positions of bridges follow the written chain, without caps; N, C: chain ends. Non-standard residues stand in square brackets, D forms with d. Residues, ends and D or L forms follow the SMILES beside them. ξ: configuration not given here. *: point of attachment. Octanoyl(6-Me) = CCC(C)CCCCC(=O)*; ξThr(3R) = C[C@@H](O)C(N)C(=O)O; dDab = NCC[C@@H](N)C(=O)O; Dab = NCC[C@H](N)C(=O)O", "data": [{"assay": "Quantitative High-Throughput drug screen in 47 multiple myeloma cell lines against the NCATS MIPE library collection: Karpas620_DSMZ cell viability assay (AID 1918959); further: nearly all actives have a fitted effect of over 30% in size; further: potency means the concentration at half of the fitted maximal effect", "settings": "Karpas620 myeloma viability, CellTiter-Glo ATP luminescence, 48 h; series mostly up to 45.8 µM", "from_the_text": "PI: Beverly A. Mock Ph.D.\nLaboratory of Cancer Biology and Genetics,\nCenter for Cancer Research, National Cancer Institute,\nNational Institute of Health, Bethesda, Maryland\nDrug resistance and disease progression are common in multiple myeloma (MM) patients, underscoring the need for new therapeutic combinations. […] We hypothesized that effective combinations would reduce MYC expression and enhance p16 activity. […] These preclinical data identify potentially useful drug combinations for evaluation in drug-resistant MM and reveal potential mechanisms of combined drug sensitivity.\nDescribed herein is the primary MIPE qHTS used to cherrypick compounds. Validated compounds were then further tested for potential synergistic activiy.\n[1] Peat TJ, Gaikwad SM, Dubois W, Gyabaah-Kessie N, Zhang S, Gorjifard S, Phyo Z, Andres M, Hughitt VK, Simpson RM, Miller MA, Girvin AT, Taylor A, Williams D, D'Antonio N, Zhang Y, Rajagopalan A, Flietner E, Wilson K, Zhang X, Shinn P, Klumpp-Thomas C, McKnight C, Itkin Z, Chen L, Kazandijian D, Zhang J, Michalowski AM, Simmons JK, Keats J, Thomas CJ, Mock BA. Drug combinations identified by high-throughput screening promote cell cycle transition and upregulate Smad pathways in myeloma. Cancer Lett. 2023 Aug 1;568:216284. doi: 10.1016/j.canlet.2023.216284. Epub 2023 Jun 24. PMID: 37356470; PMCID: PMC10408729.\nSEQUENCE No. (e.g., 1, 2, 3, etc.); […] (e.g., Cells, Incubation, Reagent, etc.); VALUE and DESCRIPTION.\n1; Cells; 5 uL; white, solid bottom 1536-well Greiner assay plate.\n2; Compounds; 23 nL; Kalypsis pin tool (Wako USA) equipped with a 1536-well pin head to transfer to the assay plates.\n3; Incubation; 48 hours; 37C incubation.\n4; Reagent;5uL; CellTiter Glo (Promega).\n5; Detector; 425V; Luminescence; Viewlux PerkinElmer.\nNOTES (numbers refer to Sequence numbers above)\n1. The cell-based screening methods employed in this study were like those previously published. Briefly, the corresponding myeloma cell lines were screened in 1,536-well plates with 500 cells, 5-uL per well for inhibition of cell viability (assessed by measuring ATP levels with CellTiterGlo).\n2. NCATS MIPE 4.0 library of approved and investigational drugs were added using the Kalypsis pin tool. Wells treated with DMSO only for 100% viability and media only wells for 0% viability were used as controls.\n3. The assay plates were covered and incubated for 48 hours in a 37C, 5% CO2 incubator with controlled humidity.\n4. After 48 hours, CellTilter-GloTM luminescent substrate mix (Promega) reagent was added to the assay plate and plates we incubated for 5 min at room temperature.\n5. Signal was measured as median relative luminescence units on a ViewLux (PerkinElmer) multiplate reader.\n[1] Heske CM, Davis MI, Baumgart JT, Wilson K, Gormally MV, Chen L, Zhang X, Ceribelli M, Duveau DY, Guha R, Ferrer M, Arnaldez FI, Ji J, Tran HL, Zhang Y, Mendoza A, Helman LJ, Thomas CJ. Matrix Screen Identifies Synergistic Combination of PARP Inhibitors and Nicotinamide Phosphoribosyltransferase (NAMPT) Inhibitors in Ewing Sarcoma. Clin Cancer Res. 2017 Dec 1;23(23):7301-7311. doi: 10.1158/1078-0432.CCR-17-1121. Epub 2017 Sep 12. PMID: 28899971; PMCID: PMC6636827.", "values": [{"compound": "CC(C=CC(=O)NO)=C[C@@H](C)C(=O)c1ccc(N(C)C)cc1", "Potency": "0.418 µM (active)"}, {"compound": "N#Cc1cc(NC(=O)Nc2nnc(-c3ccncc3)s2)ccc1-c1cn[nH]c1", "Potency": "inactive"}, {"compound": "CN[C@H]1[C@@H](O)[C@@H]2O[C@@H]3O[C@H](C)CC(=O)[C@]3(O)O[C@@H]2[C@@H](NC)[C@H]1O", "Potency": "0.743 µM (active)"}, {"compound": "COc1cc([C@@H]2c3cc4c(cc3[C@@H](O[C@@H]3O[C@@H]5CO[C@@H](c6cccs6)O[C@@H]5[C@H](O)[C@@H]3O)[C@H]3COC(=O)[C@H]23)OCO4)cc(OC)c1O", "Potency": "2.96 µM (active)"}, {"compound": "CS[C@H]1SC[C@@H]2C(=O)N(C)[C@H](C(C)C)C(=O)OC[C@H](NC(=O)c3cnc4ccccc4n3)C(=O)N[C@H](C)C(=O)N(C)[C@@H]1C(=O)N(C)[C@H](C(C)C)C(=O)OC[C@H](NC(=O)c1cnc3ccccc3n1)C(=O)N[C@H](C)C(=O)N2C", "Potency": "0.001 µM (active)"}, {"compound": "O=C(O)C=Cc1ccc(Cn2ccnc2)cc1", "Potency": "inactive"}, {"compound": "O=C(C[C@@H]1CC=CCCC(=O)O[C@H](c2ccccc2)CNC1=O)NCc1ccc(Cl)cc1", "Potency": "inactive"}, {"compound": "COc1ccnc2[nH]cc(C(=O)C(=O)N3CCN(C(=O)c4ccccc4)C[C@@H]3C)c12", "Potency": "inactive"}, {"compound": "CC(C)(O)CC[C@@H](O)[C@](C)(O)[C@H]1CC[C@@]2(O)C3=CC(=O)[C@@H]4C[C@@H](O)[C@@H](O)C[C@]4(C)[C@@H]3CC[C@]12C", "Potency": "inactive"}, {"compound": "CN(C)CC(=O)N1CCC(c2ccc(NC(=O)c3ncc(C#N)[nH]3)c(C3=CCCCC3)c2)CC1", "Potency": "inactive"}, {"compound": "Cc1cc(O)c2c(c1)C(=O)c1cccc(O)c1C2=O", "Potency": "inactive"}, {"compound": "Cc1onc(-c2ccccc2)c1C(=O)N[C@@H]1C(=O)N2[C@@H](C(=O)O)C(C)(C)S[C@@H]12", "Potency": "inactive"}, {"compound": "CC(C)(O)[C@H]1CC[C@@](C)([C@H]2[C@@H](O)C[C@@]3(C)[C@@H]4C[C@H](O[C@@H]5O[C@H](CO)[C@@H](O)[C@H](O)[C@@H]5O)[C@H]5C(C)(C)[C@@H](O[C@@H]6OC[C@@H](O)[C@H](O)[C@@H]6O)CC[C@@]56C[C@@]46CC[C@]23C)O1", "Potency": "inactive"}, {"compound": "N#Cc1ccc(COC[C@H]2O[C@@H](n3c(NCc4ccc(Cl)c(Cl)c4)nc4c(N)ncnc43)[C@@H](O)[C@@H]2O)cc1", "Potency": "0.418 µM (active)"}, {"compound": "CC(=O)OCC(=O)[C@@]1(O)CC[C@H]2[C@@H]3CCC4=CC(=O)CC[C@]4(C)[C@@H]3C(=O)C[C@@]21C", "Potency": "inactive"}, {"compound": "Cc1ccc2nc(NCCN)c3ncc(C)n3c2c1", "Potency": "11.8 µM (active)"}, {"compound": "O=C1CSC(=O)N1C(CCc1ccncc1)COc1ccc(-c2cccc([N+](=O)[O-])c2)cc1", "note": "(stereo not given)", "Potency": "inactive"}, {"compound": "O=C(O)[C@H](CC(=O)N1C[C@@H]2CCCC[C@H]2C1)Cc1ccccc1", "Potency": "inactive"}, {"compound": "FC(F)(F)c1ccc(Nc2nc3ccc(Oc4ccnc(-c5ncc(C(F)(F)F)[nH]5)c4)cc3[nH]2)cc1", "Potency": "26.4 µM (active)"}, {"compound": "CC(=O)O[C@H]1C[C@@H]2CC[C@H]3[C@H]4C[C@H]([N+]5(C)CCCCC5)[C@@H](OC(C)=O)[C@@]4(C)CC[C@@H]3[C@@]2(C)C[C@H]1[N+]1(C)CCCCC1", "Potency": "inactive"}, {"compound": "Cn1cc(C=CC(=O)c2cccc(F)c2)cc1C=CC(=O)NO", "Potency": "13.2 µM (active)"}, {"compound": "CCC[C@H]1C[C@H](C(=O)N[C@@H]([C@@H]2O[C@@H](SC)[C@@H](O)[C@@H](O)[C@@H]2O)[C@H](C)Cl)N(C)C1", "Potency": "inactive"}, {"compound": "CCNC(=O)Nc1ccc(-c2nc3c(c(N4CCOC[C@H]4C)n2)CCN(C2COC2)C3)cc1", "Potency": "16.6 µM (active)"}, {"compound": "CCC(C)CCCCC(=O)N[C@@H](CCN)C(=O)NC(C(=O)N[C@H](CCN)C(=O)N[C@@H]1CCNC(=O)C([C@@H](C)O)NC(=O)[C@@H](CCN)NC(=O)[C@@H](CCN)NC(=O)[C@@H](CC(C)C)NC(=O)[C@H](Cc2ccccc2)NC(=O)[C@H](CCN)NC1=O)[C@@H](C)O", "note": "(stereo partly drawn) ({Octanoyl(6-Me)}-[Dab][ξThr(3R)][dDab][dDab][Dab]F[dL][dDab][dDab][ξThr(3R)]; lactam 4-C)", "Potency": "inactive"}, {"compound": "Cc1cnn(C)c1C(=O)Nc1cc(Nc2ccc3c(C=Cc4ccccn4)n[nH]c3c2)ccc1F", "Potency": "20.9 µM (active)"}, {"compound": "Cn1cnc2c(F)c(Nc3ccc(Br)cc3F)c(C(=O)NOCCO)cc21", "Potency": "0.0833 µM (active)"}, {"compound": "c1ccc(CNc2nc(NCc3ccccc3)c3ccccc3n2)cc1", "Potency": "5.26 µM (active)"}, {"compound": "COc1cc(O)c2c(c1)C1OC1C[C@H](O)[C@H](O)C(=O)C=CC[C@H](C)OC2=O", "note": "(stereo not given in full)", "Potency": "2.64 µM (active)"}, {"compound": "C=CC(=O)N1CCc2ccc(-n3c(=O)ccc4cnc5ccc(-c6cnn(C)c6)cc5c43)cc21", "Potency": "3.72 µM (active)"}, {"compound": "CC[C@H](CC[C@@H](C)[C@H]1CC[C@H]2[C@@H]3CC=C4C[C@@H](O)CC[C@]4(C)[C@@H]3CC[C@]12C)C(C)C", "Potency": "inactive"}, {"compound": "C#CCC(Cc1cnc2nc(N)nc(N)c2n1)c1ccc(C(=O)N[C@@H](CCC(=O)O)C(=O)O)cc1", "note": "(stereo not given in full)", "Potency": "inactive"}, {"compound": "O=c1ccn([C@@H]2O[C@H](CO)[C@H](O)[C@@H]2F)c(=O)[nH]1", "Potency": "inactive"}, {"compound": "COc1cccc2c1C(=O)c1c(O)c3c(c(O)c1C2=O)C[C@@](O)(C(=O)CO)C[C@@H]3O[C@H]1C[C@H](N)[C@@H](O)[C@H](C)O1", "Potency": "2.35 µM (active)"}, {"compound": "C[C@]12CC[C@@H]3c4ccc(O)cc4CC[C@H]3[C@H]1CC[C@H]2O", "Potency": "4.18 µM (active)"}, {"compound": "C[C@H]1[C@@H](OC(=O)CCC(=O)O)O[C@@H]2O[C@@]3(C)CC[C@@H]4[C@H](C)CC[C@@H]1[C@@]24OO3", "Potency": "0.166 µM (active)"}, {"compound": "C[C@H](NCc1ccc(OCc2cccc(F)c2)cc1)C(N)=O", "Potency": "3.72 µM (active)"}, {"compound": "CCN(CC)CCCCNc1ncc2c(n1)N(C)C(=O)N(c1c(Cl)c(OC)cc(OC)c1Cl)C2", "Potency": "inactive"}, {"compound": "C=CC[C@@H]1C=C(C)C[C@H](C)C[C@H](OC)[C@H]2O[C@@](O)(C(=O)C(=O)N3CCCC[C@H]3C(=O)O[C@H](C(C)=C[C@@H]3CC[C@H](O)[C@H](OC)C3)[C@@H](C)[C@@H](O)CC1=O)[C@@H](C)C[C@@H]2OC", "Potency": "1.48 µM (active)"}, {"compound": "C[C@@]12C[C@@]3(O)O[C@@H](O1)[C@]1(COC(=O)c4ccccc4)[C@@H]3C[C@@]12O[C@@H]1O[C@H](CO)[C@@H](O)[C@H](O)[C@@H]1O", "Potency": "inactive"}, {"compound": "C[C@H]1C[C@H]2[C@@H]3CCC4=CC(=O)C=C[C@]4(C)[C@@H]3C(=O)C[C@]2(C)[C@@]1(O)C(=O)CO", "Potency": "inactive"}]}]}
